Compound activity (PubChem)
Sm TGR block – inhibitors of Schistosoma mansoni thioredoxin glutathione reductase. Q962Y6. purified TGR, DTNB reduction, TNB absorbance 405 nm. Potency, µM (doses to about 114 µM), without a hit: at the highest dose activity change, negative = inhibition, actives largely listed as inhibitors. actives 3% (n = 360,000); note: potency is the fitted concentration of half-maximal effect; % is set by controls: 0 for no effect and ±100 for the full control effect; nearly all actives have a fitted effect of over 60% in size
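First, TGR (20 nM dispensed) and NADPH were mixed with compound. Second, a 15 min room-temperature incubation followed. Third, further NADPH and then DTNB were added to start the reaction. Finally, TNB absorbance was monitored kinetically.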
Shiga inhibitor – inhibitors of Shiga toxin in Vero cells | Vero cells, Shiga toxin protein synthesis inhibition reporter | inhibition, % at 38.7 µM | actives 9.2% (n = 290,000) | AID 2315; in the data active = inhibition mostly above about 28%, no sharp cut-off; inactive = mostly below about 43%; note: 0% is about no effect
CHX counter – counter-screen hit for Shiga toxin inhibitors, cycloheximide | cell reporter, cycloheximide protein synthesis inhibition counterscreen | max response, % | actives 12% (n = 300,000); in the data active = max response mostly above about 13%, no sharp cut-off; inactive = mostly below about 14%; note: read at 38.3 µM for the half of the compounds with a filed dose; 0% is about no effect
Pf growth 96h – P. falciparum growth inhibition at 96 hour, primary screen for plastid delayed-death inhibitors. P. falciparum luciferase reporter growth, 96 h. Potency, µM (titrated, usually from 28.7 µM), without a hit: at the top dose activity change, negative = inhibition, actives largely listed as inhibitors. actives 6.9% (n = 320,000). AID 504834; note: potency is the fitted concentration of half-maximal effect; % is set by controls: 0 for no effect and ±100 for the full control effect
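Plates of compound plus infected erythrocytes (2% hematocrit, 0.05% parasitemia final) incubate 96 hours, 37 C, 5% CO2. Detection reagent added; reduced luminescence from the parasites' luciferase reporter flags inhibition.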
NS1 inh – blocks influenza NS1 protein function; Potency, µM (top dose mostly 46.1 µM), without a hit: at the top dose activity, positive = more growth; actives 0.4% (n = 270,000); calls by dose curve; note: potency is the fitted concentration of half-maximal effect; actives are rising curves; nearly all actives have a fitted effect of over 50% in size
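S. cerevisiae expressing influenza A NS1, grown in glucose, washed, then diluted 1:100 into pH 6.0 -URA galactose medium with 23 nl compound. Growth recovery read as OD600; NS1-free strain serves as control.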
Pf growth 48h – inhibits P. falciparum growth in the first generation, 48 h; P. falciparum luciferase growth in erythrocytes, 48 h; Potency, µM (doses to about 28.7 µM), inactives show at the top dose activity change, negative = inhibition, actives largely listed as inhibitors; actives 5.9% (n = 310,000); AID 504832; note: potency is the fitted concentration of half-maximal effect; % is set by controls: 0 for no effect and ±100 for the full control effect
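Luciferase-expressing parasites in RBCs, 2% Hct / 0.1% parasitemia final; RPMI 1640 + 0.5% Albumax; 37 C, 5% CO2, one generation; luminescence read-out, lower signal = inhibition.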
* marks the source's active call; other numbers are inactive results; ? = inconclusive; · = no result shown; ! = a repeat was not active. This is a sample that favours compounds with a hit; in the whole collection about 21% have one here. Unless noted, calls come from the whole dose curve; as a rule, active = well fitted curve in the direction sought with a large enough effect; inconclusive = small, poorly fitted or top-dose-only effect, or another doubt; inactive = no such curve, though single readings can be large; an effect the other way counts as inactive or inconclusive.

SMILES | Sm TGR block | Shiga inhibitor | CHX counter | Pf growth 96h | NS1 inh | Pf growth 48h
CCN(C(=O)CN1C(=O)NC2(CCc3ccccc32)C1=O)C1CCS(=O)(=O)C1 (stereo not given) | -1% | · | · | -30% | · | -14%
Cc1ccc2nc(NC(=O)CSCc3ccccc3)sc2c1 | -23% | -2 | 8 | ? | 2% | ·
O=C(Nc1ccccc1)c1ccc(NCC2CCCO2)c([N+](=O)[O-])c1 (stereo not given) | -7% | 100* | 68* | ? | -5% | 42%
O=C(CSc1ccccc1)N1CCN(c2ccccn2)CC1 | -2% | 30 | 15* | 32% | · | 9%
Cc1ccc(NC(=O)CCNS(=O)(=O)c2ccc3[nH]c(=O)oc3c2)cc1F | -6% | 8 | 2 | 54% | -3% | ?
O=C(Nc1cccc(O)c1)N1CCOCC1 | ? | 21 | 6 | 12µM* | 10% | 40%
CCOC(=O)Cn1nc(-c2ccc(F)cc2)oc1=O | 2% | -4 | 1 | -3% | 4% | ·
Cc1ccc(C)c(NC(=S)N2CCC(NC(=O)c3cccc(F)c3)CC2)c1 | 0% | 7 | -4 | 4% | 3% | -9%
CC(=O)NC(O)C(=O)c1ccccc1 (stereo not given) | -1% | 38 | -3 | -1% | 7% | 10%
CC(=O)OCC(=O)Nc1cc(S(=O)(=O)N2CCCCCC2)ccc1Cl | 22% | 14 | -4 | -6% | · | 7%
Cn1cccc1Cc1nnc(SCC(=O)N2CCCCCC2)n1-c1ccc(F)cc1 | ? | -4 | 0 | 6% | 20% | ·
O=C(NC1CCSc2ccccc21)c1cccc(Cl)c1 (stereo not given) | 7.9µM* | -16 | 1 | 15µM* | 10% | ?
COc1cc(NC(=O)c2ccc(-c3cccc([N+](=O)[O-])c3)o2)ccc1NC(=O)C(C)C | -22% | -7 | 2 | -13% | -8% | 10µM*
CCOc1ccc(/C=C2\SC(=S)N(CC(=O)N(CCO)C(C)(C)C)C2=O)cc1 | · | 10 | 1 | 13% | 4% | 0%
CCNC(=S)NNC(=O)c1csc(C(C)C)c1 | 2% | 77* | 51* | 146% | -3% | 199%
O=C(CN1CCN(c2ccc(F)cc2)CC1)c1ccc2c(c1)OCO2 | 45µM* | -6 | 1 | -9% | -27% | 6%
CC(C)C[C@@H](CSc1ccc(Br)cc1)N1CCN(CC(C)C)CCC1=O | ? | 75* | 18* | ? | -7% | ?
O=C(NC(c1ccc(Cl)cc1)c1cc(Cl)c2cccnc2c1O)c1cccnc1 (stereo not given) | -11% | -5 | 0 | 46% | 20% | 1.2µM*
O=C(Nc1ccccc1)Nc1nccs1 | 6% | 45* | 38* | 53% | -21% | 66%
CSc1ncc(C(=O)Nc2ccc(C)c(Cl)c2)c(-c2ccccc2)n1 | -16% | · | · | · | · | ·
Cc1nn(-c2ccccc2)c2sc(C(=O)N(CC(=O)NC3CCCC3)Cc3ccco3)cc12 | 49% | 14 | 22 | ? | 2% | 12µM*
C/C(=N\NC(=O)C1CC1)c1ccc(C)c(C)c1 | -1% | 1 | 28 | -26% | 26% | ?
O=C(COc1ccccc1)N(Cc1cccs1)C1CCS(=O)(=O)C1 (stereo not given) | -2% | 20 | -2 | 1% | -4% | -15%
O=C(CNS(=O)(=O)c1ccccc1)OCC(=O)c1c[nH]c2ccccc12 | -1% | · | · | 4.1µM* | · | 8.3µM*
Cc1ccc(C(=O)c2cc3c(cc2[N+](=O)[O-])OCCO3)cc1 | 18% | 35 | 16* | 145% | -5% | -17%
CCc1ccc(C(O)(c2ccccc2OC)C(CN2CCOCC2)c2ccccc2)cc1 (stereo not given) | -17% | -9 | 1 | 15% | · | ?
Cc1ccc(NC(=O)CSc2nnc(C3CC3)n2N)cc1S(=O)(=O)N1CCOCC1 | 14% | 16 | -4 | 11% | · | ?
Cn1c(/C=C/c2cccc(Br)c2)nc2ccccc2c1=O | 32% | 80* | 46* | ? | -43% | ?
